Laboratory results as given in ChEMBL document CHEMBL3988442, “University of Dundee, Small-Polar-MMV Screening Library” (2021).
The campaign covered roughly 69,000 compounds. About 950 (1.4%) showed an effect of 50% or more. The sample holds strong results, similar compounds and a random draw of the others, so the mix is not that of the screen.

The compounds below were run on Mycobacterium tuberculosis (assay: Cornell M. t heat shock assay; note: in the data most compounds retested in dose-response had high values).
Format: functional, organism-based
Design: dose or concentration left out as unconfirmed

Compound	Percent Effect
Cn1ccnc1CN1CCC2(CC1)COC2.O=C(O)C(F)(F)F	6.701%
CN(C)C(=O)C1(C)CN(Cc2cn(C)c3ccc(F)cc23)CCO1 (centres undefined)	64.53%
CCC(C)Oc1ccc(CNCCNC(C)=O)cc1Cl (centres undefined)	-0.254%
Cn1ccc(C(=O)N2C[C@H]3CCC[C@@]3(COCc3cccnc3)C2)n1.O=C(O)C(F)(F)F	-13.25%
COCC1c2c(cnn2CC2CC2)CCN1Cc1ccsc1.O=C(O)C(F)(F)F.O=C(O)C(F)(F)F (centres undefined)	-18.97%
O=C(Nc1ccccn1)C1(n2cnnn2)CCCCC1	4.562%
COCCn1ccnc1CN(Cc1ccccn1)Cc1sccc1C	88.17%
O=C(C1CC(F)(F)C1)N1C[C@@H]2CN(CC3CC3)CCO[C@@H]2C1.O=C(O)C(F)(F)F	-22.01%
CCc1cc(NCCNC(=O)c2cccnc2)n2nc(C)c(C)c2n1	-20.84%
O=C(c1ccc(-c2cccc3c2CCNC3)o1)N1CCCC1	54.8%
COc1ccc(C(=O)N2CC(=O)N(Cc3cccs3)CC(O)C2)cc1 (centres undefined)	14.04%
Cc1ccccc1Oc1ncccc1CNS(=O)(=O)N(C)C	-10.74%
CC(=O)Nc1c(C)noc1/C=C\c1ccc(C)c(S(=O)(=O)NC2CC2)c1	14.26%
COc1cc(C)c(-c2ccc(F)c3c2OC(CN)C3)cc1C (centres undefined)	51.67%
O=C(NCCc1ccco1)Nc1cc(C(F)(F)F)c[nH]c1=O	9.339%
COCCN1CCC2(CC1)CC(NC(=O)COC)c1ccccc1O2.O=C(O)C(F)(F)F (centres undefined)	-4.974%
CNC(=O)C1Cn2ccnc2C2(CCN(Cc3ccncc3)CC2)O1.O=C(O)C(F)(F)F.O=C(O)C(F)(F)F.O=C(O)C(F)(F)F (centres undefined)	-2.036%
Cc1cc(CN(C)CCN(C)c2ccccc2)no1	0.1875%
COC(=O)N1CCC2(CC1)N=C(CCC(C)C)NC2=O	95.71%
CC(=O)N1N=C(c2cccs2)OC1C(=O)NCCc1cccc(Cl)c1 (centres undefined)	62.85%

Compound	Percent Effect
CCN1CCOCC12CCN(C(=O)Cc1ccccc1)CC2.O=C(O)C(F)(F)F	-16.25%
CN(C)C[C@@H]1CN(C2CCN(c3ccccc3Cl)CC2)C[C@@H]1CO	-0.06241%
Cc1cc2cc(C(=O)N3CC[C@H](O)[C@]4(CCCO4)C3)ccc2o1	-15.2%
CCOCc1cnc2n1CCN(C(=O)c1cccc3c1OCCO3)C2C (centres undefined)	51.66%
O=C(O)C(F)(F)F.O=C(O)C(F)(F)F.O=C1N(c2cncnc2)CCC12CCCN(Cc1cccnc1)C2 (centres undefined)	-18.13%
O=C(O)C(F)(F)F.O=C(O)C(F)(F)F.c1cncc(OC[C@]23COC[C@H]2CN(Cc2ccsc2)C3)c1	-29.89%
c1cn(Cc2ccc(N3CCCN(C4CCCC4)CC3)nc2)cn1	1.871%
O=c1[nH]c(CCN2CCCC2Cn2cccn2)nc2ccccc12 (centres undefined)	50.72%
Cc1nn(C)c(C)c1S(=O)(=O)NCCn1ccc(-c2cccs2)n1	-25.61%
CN1CCN(C(=O)c2cnsn2)c2cc(F)ccc21	57.04%
CC(=O)Nc1ccc(OCc2noc(C(=O)N3CCCC3)n2)cc1	4.312%
CCc1ccc(CN(CCN(C)C)Cc2ccc(C)s2)nc1	88.98%
Cc1nc(-c2cncnc2C2CCCNC2)no1.Cl.Cl (centres undefined)	-15.54%
Cc1ccc2c(c1)OCCCC2NCc1nccn1Cc1ccccc1 (centres undefined)	101.1%
COc1ccccc1CN(CCCn1ccnc1)CC1CCOC1.O=C(O)CC(O)(CC(=O)O)C(=O)O (centres undefined)	0.5182%
Cc1ccc(CN(Cc2cccnc2)C2CC(C)(C)NC(C)(C)C2)s1.O=C(O)CC(O)(CC(=O)O)C(=O)O	-4.253%
O=C(O)C(F)(F)F.O=C(O)C(F)(F)F.c1cnn(CCCO[C@@H]2CN(C3CCOCC3)[C@@H]3CCCO[C@@H]32)c1	-22.39%
CNC(=O)CN1CCCC12CCN(C(=O)c1ccoc1)CC2.O=C(O)C(F)(F)F	6.336%
Cc1ccc(CN2CCC3(CC2)C(c2ccccc2)CC(=O)N3C)o1.O=C(O)C(F)(F)F (centres undefined)	26.84%
CN(C)C(=O)CN1CCc2ncnc(N(C)C)c2CC1.O=C(O)C(F)(F)F	23.34%

Compound	Percent Effect
Cc1ccc(N2CCC3(CCN(C(=O)c4ccoc4)CC3)CC2)nn1.O=C(O)C(F)(F)F	-13.67%
CCc1cc(NCCc2cnccn2)n2nc(C)c(C)c2n1	78.14%
CS(=O)(=O)N1C[C@@H]2CC[C@H](C1)N(Cc1ccsc1)C2	18.67%
O=C1c2cnc(N3CCCC3)nc2CN1CCc1ccc(Cl)cc1	5.842%
O=C(O)C(F)(F)F.O=C1COC2(CCN(C(=O)C3CC=CC3)CC2)CN1Cc1cccnc1	-29.72%
C[C@@H]1CN(Cc2ccoc2)C[C@]12CCN(CC(=O)N(C)C)C2=O.O=C(O)C(F)(F)F	10.48%
Cl.Clc1ccccc1CN1CCc2nc(C3CCCCN3)ncc2C1 (centres undefined)	12.35%
CC(Sc1nncn1C)C(=O)NCCCOc1ccc(F)cc1 (centres undefined)	9.016%
Cc1noc(C)c1CN1CCCCC1c1nc(-c2ccccc2)no1 (centres undefined)	-13.3%
COCCN1C(=O)[C@H]2CC[C@@H]1CN(Cc1nnc(-c3ccccc3)o1)C2	0.9802%
Cc1cnn(CC(C)NCc2nc(-c3ccsc3)oc2C)c1 (centres undefined)	59.87%
Cc1ccc(CN2CCn3c(CN4CCN(C)CC4)cnc3C2C)s1.O=C(O)C(F)(F)F.O=C(O)C(F)(F)F.O=C(O)C(F)(F)F (centres undefined)	-29.44%
CN1CCN(C(=O)c2ncn3c2CN(C)S(=O)(=O)c2ccccc2-3)CC1.O=C(O)C(F)(F)F	-21.31%
Cc1cc(N(C)C)nc(C2CCNC2)n1.Cl.Cl (centres undefined)	-43.84%
CCS(=O)(=O)NC[C@]12COC[C@H]1CN(Cc1cccc(OC)c1)C2.O=C(O)C(F)(F)F	-11.48%
Cc1cc(N(C)Cc2c(C)noc2C)n2nc(C)c(C)c2n1	-31.35%
COc1cccc(CN2CC(O)CN(S(C)(=O)=O)CC2=O)c1OC (centres undefined)	29.18%
O=C(c1cccnc1O)N1CCC2(CCCO2)CC1	-109.6%
CN1CC[C@@H]2OC[C@H](C(=O)N(C)Cc3ccccn3)C[C@@H]2C1.O=C(O)C(F)(F)F.O=C(O)C(F)(F)F	42.17%
